Our source for the Potency values is PubChem BioAssay (NCATS).

Records with an inconclusive call do not appear. Calls of active or inactive are those of the source. Calls follow the shape of the dose curve; as a rule, active = well fitted inhibition curve with a large enough effect; inconclusive = small, poorly fitted or top-dose-only effect; inactive = no such curve, though single readings can be large or run the other way.
Potency is read from the fitted curve at half-maximal effect.

The nature of one experiment: BET inhibitor-based combinations targeting novel dependencies in MECOM-rearranged (r) AML: OCI-AML3 cell line (AID 2202232). Also: nearly all actives have a fitted effect of over 35% in size. The following applies: CellTiter-Glo luminescence, 48 h; Potency: OCI-AML3 viability; series mostly up to 46 µM. The method, boiled down: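 Each compound was tested at eleven concentrations on cells seeded at 500/well. After two days' incubation, ATP-based luminescence reported viability; responses relative to DMSO and blank wells yielded AUC and cell-line-centred Z-AUC.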
Background: In ATP-based viability assays light output follows the ATP content of the culture.
On to `Nc1nc(-c2nn(Cc3ccccc3F)c3ncccc23)ncc1C1CC1`, for which the Potency was 5.9 µM (active).

Consider `O=C(O)C[C@H]1CCc2c1[nH]c1ccc(OCc3ccc(C4CCCC4)c(C(F)(F)F)c3)cc21`, for which the Potency was 13.2 µM (active).

Consider `Cn1cc(-c2ccc(-c3cncc(Cl)c3N3CCC4(CCNC4=O)CC3)cc2)cn1`, for which the Potency is 16.6 µM (active).

On to `CN1C/C=C/CCOc2cccc(c2)-c2ccnc(n2)Nc2cccc(c2)C1`, for which the Potency is 0.468 µM (active).

On to `CN1CCN(Cc2ccc(Nc3ncc(Cl)c(Nc4ccccc4S(=O)(=O)N(C)C)n3)cc2)CC1`, for which the Potency is 0.191 µM (active).

For the compound `CCC(=O)N1CCOc2c(cc(-c3cc(OC)cc(OC)c3)cc2C(=O)N[C@H]2CCCN(C)C2)C1`, the Potency is 16.6 µM (active).

For `CN1CCCN(C(=O)c2cccc(-c3ccc(/C=C4/C(=O)Nc5ccc(Cl)cc54)o3)c2)CC1`, the Potency was 6.61 µM (active).

With `O=C(Nc1ncc(SCCN2CCCC2)s1)[C@]1(c2ccc(S(=O)(=O)C3CC3)cc2)C[C@H]1C1CCCCC1`, the Potency is 20.9 µM (active).

For `C[C@@H]1Cc2c([nH]c3ccccc23)[C@@H](c2c(F)cc(/C=C/C(=O)O)cc2F)N1CC(C)(C)F`, the Potency result is “inactive”.

For `Cc1cc2cc(Oc3ccnc(Nc4cccc(CS(=O)(=O)NCCN(C)C)c4)n3)ccc2[nH]1`, the Potency is 20.9 µM (active).

For `CNc1nc(-c2ccc3c(N)n[nH]c3c2)cc(N2C[C@@H](C(=O)NC3CCCCC3)CC[C@H]2C)n1`, the Potency was 5.9 µM (active).

For the compound `Cc1ccc(-n2nc(C(C)(C)C)cc2NC(=O)NCc2cc(F)ccc2Oc2ccc3c(cnn3CCO)c2)cc1`, the Potency is 14.8 µM (active).

For `CCCN(CCC)C(=O)C1=Cc2ccc(-c3ccc(C(=O)N4CCCC4)cc3)cc2N=C(N)C1`, the Potency was 16.6 µM (active).

Turning to `CC(C)Oc1ccc(C(=O)N[C@H](CNC(=O)CN(C)C)Cc2ccc(-c3cn4cccc([C@H](C)O)c4n3)cc2)cc1Cl`, the Potency is 0.263 µM (active).

`C[C@]12CCCN1CC1=NNC(=O)c3cc(F)cc4[nH]c2c1c34`: the Potency was 20.9 µM (active).

In the case of `[O-][n+]1cccc(-c2nc3c(Cl)cccc3cc2[C@@H](Nc2ncnc3cccnc23)C(F)(F)F)c1`, the Potency was 5.25 µM (active).

Consider `COc1cc(N2CCN(C)CC2)ccc1Nc1ncc2c(n1)N(C)c1ccccc1C(=O)N2`, for which the Potency was 18.6 µM (active).

With `CC(=O)N1CCC(Nc2cc(C(=O)NC[C@H](O)CN3CCc4ccccc4C3)ncn2)CC1`, the Potency was 0.0042 µM (active).

Take `CCN(CC)C(=S)SSC(=S)N(CC)CC`: the Potency is 0.332 µM (active).

With `NC(=O)C1=C(O)[C@@]2(O)C(=O)C3=C(O)c4c(O)cccc4C[C@H]3C[C@H]2CC1=O`, the Potency was 3.72 µM (active).

Take `O=S(=O)(Nc1ccc(-c2cccnc2)c2cccnc12)c1cccc(C(F)(F)F)c1`: the Potency is 7.42 µM (active).

`CC(C)n1cc(-c2ccc3c(c2)N(C)CC3)c2c(NS(=O)(=O)c3ccn(C)n3)ccnc21`: the Potency result is “inactive”.

In the case of `CC1c2cccc(O)c2C(O)=C2C(=O)C3(O)C(O)=C(C(N)=O)C(=O)C(N(C)C)C3C(O)C21` (stereo unspecified), the Potency is 26.3 µM (active).

Regarding `CCOC(=O)N[C@@H]1CC[C@@H]2[C@@H](C1)C[C@H]1C(=O)O[C@H](C)[C@H]1[C@H]2/C=C/c1ccc(-c2cccc(F)c2)cn1`, the Potency was 14.8 µM (active).

For `N#CCC1(n2cc(-c3ncnc4[nH]ccc34)cn2)CN(C2CCN(C(=O)c3ccnc(C(F)(F)F)c3F)CC2)C1`, the Potency is 1.66 µM (active).

As to `C=CC(=O)N1CCC(C2CCNc3c(C(N)=O)c(-c4ccc(Oc5ccccc5)cc4)nn32)CC1` (stereo unspecified), the Potency is 13.2 µM (active).

A further experiment can be described thus: BET inhibitor-based combinations targeting novel dependencies in MECOM-rearranged (r) AML: MV-4-11 cell line (AID 2202233). Also: nearly all actives have a fitted effect of over 45% in size. The following applies: MV-4-11 AML viability, CellTiter-Glo luminescence, 48 h; series mostly up to 46 µM. In outline:
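First, 500 cells per well were seeded; next, drugs were pinned as 11-point doses; then plates sat 48 hr in the incubator; finally CellTiter-Glo was added and luminescence read, with AUC and Z-AUC computed.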
As for `CN(C)CCOc1ccc(-c2nc(-c3ccc4c(c3)CC/C4=N\O)c(-c3ccncc3)[nH]2)cc1`, the Potency was 16.6 µM (active).

For the compound `Nc1nc(Nc2ccc3c(c2)CC[C@@H](N2CCCC2)CC3)nn1-c1cc2c(nn1)-c1ccccc1CCC2`, the Potency is 2.63 µM (active).

For `COc1ccc(-c2oc3ncnc(N)c3c2-c2ccc(NC(=O)Nc3cc(C(F)(F)F)ccc3F)cc2)cc1`, the Potency was 0.372 µM (active).

For `OC1CCC(Oc2cccc3cnc(Nc4ccc5nc[nH]c5c4)nc23)CC1` (stereo unspecified), the Potency is 0.0525 µM (active).

Take `O=C(NC[C@H](O)CO)c1ccncc1Nc1ccc(I)cc1F`: the Potency is 5.9 µM (active).

As to `C=CCN(/C=C1\C(=O)O[C@@H](COC)[C@]2(C)C1=C(O)C(=O)C1=C2[C@@H](OC(C)=O)C[C@]2(C)C(=O)CC[C@H]12)CC=C`, the Potency was 20.9 µM (active).

As for `N#Cc1ccc(-c2c(-c3ncn[nH]3)sc(N3CCOCC3)c2C#N)c(F)c1`, the Potency was 5.9 µM (active).

As for `c1ccc(-c2cc(CCC3CCNCC3)c3ccccc3n2)cc1`, the Potency is 20.9 µM (active).

For the compound `COc1cc(C(=O)NC(N)=Nc2ccc(C)c(NC(=O)c3ccc(-c4ccccc4)cc3)c2)cc(OC)c1OC`, the Potency was 18.6 µM (active).

With `CC(C)n1c(=O)cc(N[C@@H](C)c2ccccc2)[nH]c1=O`, the Potency is 14.8 µM (active).

On to `CCN(C(=O)c1c(O)c2c(Cl)cccc2n(C)c1=O)c1ccccc1`, for which the Potency is 14.8 µM (active).

Regarding `C=C[C@@H]1CN2CCC1C[C@H]2[C@H](O)c1ccnc2ccc(OC)cc12` (stereo partly specified), the Potency is 16.6 µM (active).

On to `COC(=O)Nc1nc2ccc(S(=O)c3ccccc3)cc2[nH]1` (stereo unspecified), for which the Potency was 16.6 µM (active).

Consider `CC(=O)Nc1ccc(O)cc1`, for which the Potency entry was “inactive”.

Consider `Nc1nc(-c2nn(Cc3ccccc3F)c3ncccc23)ncc1C1CC1`, for which the Potency was 1.18 µM (active).

As for `O=C(O)C[C@H]1CCc2c1[nH]c1ccc(OCc3ccc(C4CCCC4)c(C(F)(F)F)c3)cc21`, the Potency is 5.9 µM (active).

As for `Cn1cc(-c2ccc(-c3cncc(Cl)c3N3CCC4(CCNC4=O)CC3)cc2)cn1`, the Potency was 14.8 µM (active).

As to `CN1C/C=C/CCOc2cccc(c2)-c2ccnc(n2)Nc2cccc(c2)C1`, the Potency was 0.417 µM (active).

As to `CN1CCN(Cc2ccc(Nc3ncc(Cl)c(Nc4ccccc4S(=O)(=O)N(C)C)n3)cc2)CC1`, the Potency is 0.0539 µM (active).

In the case of `CCC(=O)N1CCOc2c(cc(-c3cc(OC)cc(OC)c3)cc2C(=O)N[C@H]2CCCN(C)C2)C1`, the Potency is 10.5 µM (active).

Consider `CN1CCCN(C(=O)c2cccc(-c3ccc(/C=C4/C(=O)Nc5ccc(Cl)cc54)o3)c2)CC1`, for which the Potency is 0.662 µM (active).

For `O=C(Nc1ncc(SCCN2CCCC2)s1)[C@]1(c2ccc(S(=O)(=O)C3CC3)cc2)C[C@H]1C1CCCCC1`, the Potency was 11.8 µM (active).

For `C[C@@H]1Cc2c([nH]c3ccccc23)[C@@H](c2c(F)cc(/C=C/C(=O)O)cc2F)N1CC(C)(C)F`, the Potency entry was “inactive”.

As for `Cc1cc2cc(Oc3ccnc(Nc4cccc(CS(=O)(=O)NCCN(C)C)c4)n3)ccc2[nH]1`, the Potency is 3.32 µM (active).

On to `CNc1nc(-c2ccc3c(N)n[nH]c3c2)cc(N2C[C@@H](C(=O)NC3CCCCC3)CC[C@H]2C)n1`, for which the Potency is 14.8 µM (active).

Regarding `Cc1ccc(-n2nc(C(C)(C)C)cc2NC(=O)NCc2cc(F)ccc2Oc2ccc3c(cnn3CCO)c2)cc1`, the Potency was 18.6 µM (active).

As to `CCCN(CCC)C(=O)C1=Cc2ccc(-c3ccc(C(=O)N4CCCC4)cc3)cc2N=C(N)C1`, the Potency was 16.6 µM (active).

For the compound `CC(C)Oc1ccc(C(=O)N[C@H](CNC(=O)CN(C)C)Cc2ccc(-c3cn4cccc([C@H](C)O)c4n3)cc2)cc1Cl`, the Potency was 0.166 µM (active).

Regarding `C[C@]12CCCN1CC1=NNC(=O)c3cc(F)cc4[nH]c2c1c34`, the Potency is 2.63 µM (active).

With `[O-][n+]1cccc(-c2nc3c(Cl)cccc3cc2[C@@H](Nc2ncnc3cccnc23)C(F)(F)F)c1`, the Potency was 8.33 µM (active).

On to `COc1cc(N2CCN(C)CC2)ccc1Nc1ncc2c(n1)N(C)c1ccccc1C(=O)N2`, for which the Potency was 18.6 µM (active).

As to `CC(=O)N1CCC(Nc2cc(C(=O)NC[C@H](O)CN3CCc4ccccc4C3)ncn2)CC1`, the Potency is 0.0417 µM (active).

For the compound `CCN(CC)C(=S)SSC(=S)N(CC)CC`, the Potency was 0.263 µM (active).

As to `NC(=O)C1=C(O)[C@@]2(O)C(=O)C3=C(O)c4c(O)cccc4C[C@H]3C[C@H]2CC1=O`, the Potency is 9.34 µM (active).

With `O=S(=O)(Nc1ccc(-c2cccnc2)c2cccnc12)c1cccc(C(F)(F)F)c1`, the Potency was 7.42 µM (active).

Turning to `CC(C)n1cc(-c2ccc3c(c2)N(C)CC3)c2c(NS(=O)(=O)c3ccn(C)n3)ccnc21`, the Potency result was “inactive”.

Consider `CC1c2cccc(O)c2C(O)=C2C(=O)C3(O)C(O)=C(C(N)=O)C(=O)C(N(C)C)C3C(O)C21` (stereo unspecified), for which the Potency was 26.3 µM (active).

Regarding `CCOC(=O)N[C@@H]1CC[C@@H]2[C@@H](C1)C[C@H]1C(=O)O[C@H](C)[C@H]1[C@H]2/C=C/c1ccc(-c2cccc(F)c2)cn1`, the Potency is 26.3 µM (active).

Take `N#CCC1(n2cc(-c3ncnc4[nH]ccc34)cn2)CN(C2CCN(C(=O)c3ccnc(C(F)(F)F)c3F)CC2)C1`: the Potency is 16.6 µM (active).

`C=CC(=O)N1CCC(C2CCNc3c(C(N)=O)c(-c4ccc(Oc5ccccc5)cc4)nn32)CC1` (stereo unspecified): the Potency is 10.5 µM (active).
